# Cruzain inh Det = cruzain (T. cruzi) inhibition with detergent | P25779 | purified cruzain, Z-FR-AMC fluorescence, 0.01% Triton | Potency, µM, for inactives: max response, negative = inhibition, actives largely listed as inhibitors | actives 0.43% (n = 200,000) | AID 1478;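 note: plate controls were neutral wells for no effect and buffer without enzyme for full effect; nearly all actives have a fitted effect of over 40% in size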
# Target sequence (P25779 123-467 limits assumed): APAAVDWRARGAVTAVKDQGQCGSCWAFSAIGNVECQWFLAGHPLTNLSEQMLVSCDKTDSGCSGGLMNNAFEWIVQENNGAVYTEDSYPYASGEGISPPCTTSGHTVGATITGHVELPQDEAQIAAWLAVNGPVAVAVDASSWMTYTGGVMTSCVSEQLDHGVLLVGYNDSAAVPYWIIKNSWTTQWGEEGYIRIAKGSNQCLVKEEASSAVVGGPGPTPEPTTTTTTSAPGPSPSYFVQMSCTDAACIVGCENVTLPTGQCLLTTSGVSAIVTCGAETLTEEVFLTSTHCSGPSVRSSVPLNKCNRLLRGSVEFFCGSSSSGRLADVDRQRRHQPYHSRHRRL
#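 Compounds were screened in titration against cruzain (1.5 nM) with 0.01% Triton X-100 to counter colloidal aggregation. Activity was the AMC fluorescence increase over 60 s after adding 2 uM Z-FR-AMC at pH 5.5.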
# Cruzain inh noDet = blocks cruzain activity in detergent-free assay; purified cruzain, Z-FR-AMC fluorescence, no detergent; Potency, µM, without a hit: max response, negative = inhibition, usual class: inhibitors; actives 2.3% (n = 200,000);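 note: plate controls were enzyme without inhibitor for no effect and buffer without enzyme for full effect; nearly all actives have a fitted effect of over 40% in size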
#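 Detergent-free condition (0.00005% Triton X-100) in acetate buffer pH 5.5 with DTT. 1.5 nM enzyme and compound were pre-mixed 15 min, then 2 uM Z-FR-AMC substrate added; reaction progress from fluorescence change between first and third reads (60 s).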
# Starred values were filed as active, the others as inactive; ? = inconclusive. Hits are enriched below; roughly 2.4% of the tested compounds scored in any of these assays. Calls come from the whole dose curve; as a rule, active = well fitted curve in the direction sought with a large enough effect; inconclusive = small, poorly fitted or top-dose-only effect, or another doubt; inactive = no such curve, though single readings can be large; an effect the other way counts as inactive or inconclusive. Potency is the fitted concentration of half-maximal effect.
SMILES,Cruzain inh Det,Cruzain inh noDet
COc1cccc(NC(=O)CCN2C(=O)c3ccccc3Sc3ncccc32)c1,-0.5%,21.5%
Cc1ccn2c(Nc3c(C)cccc3C)c(-c3ccsc3)nc2c1,-13.1%,?
CC(=O)Nc1c(I)cc(I)c(C(=O)O)c1I,4.7%,3.1%
COc1ccc(-c2cc(=O)oc3c4c(ccc23)OCN(Cc2ccccc2)C4)cc1,-25.4%,25.1µM*
CNc1oc(-c2ccc(Cl)cc2)nc1P(=O)(c1ccccc1)c1ccccc1,12.6µM*,?
O=C(C/C=N/OCc1c(Cl)cccc1Cl)c1cnc(-c2ccccc2)s1,1.0%,12.6µM*
CC1CC(NNC(=O)c2ccccc2)=Nc2ccccc2N1C (stereo not given),-2.4%,-5.8%
CCCC(C)C(=O)Nc1ccncc1 (stereo not given),-3.7%,-9.6%
Cc1cc(C)cc(NC(=O)Cn2nnc(-c3nc(-c4ccncc4)no3)c2N)c1,-1.8%,13.5%
CC(C)NCc1c(O)c(Br)cc2oc3c(c12)CCCC3,0.5%,12.6µM*
COc1cc(OC)cc(C(=O)Nc2ccc(-c3nc4ccccc4o3)cc2)c1,-4.8%,?
CC1CCCc2sc3nc(SCC(=O)c4ccc(Br)cc4)nc(N)c3c21 (stereo not given),-3.2%,10µM*
O=C(Nc1nc(-c2ccccc2)cs1)C1CCCCN1S(=O)(=O)c1ccccc1 (stereo not given),-11.0%,?
COc1ccc(NC(=O)/C(C#N)=C/c2ccc(OCc3ccccc3F)cc2)cc1,-0.9%,3.98µM*
Cc1cccc(NC(=S)NNC(=O)COc2ccc(Cl)cc2Cl)c1,-0.2%,?
Cc1cc(/C=N/NC(N)=S)c(C)n1-c1ccc(Cl)cc1,28.2µM*,?
COc1ccc(/C=C2/N=C(c3cccs3)OC2=O)cc1OC(C)C,?,7.6%
CCOc1ccc2c(c1)C(c1ccc(C)cc1)=NNC(c1ccc(OC)cc1)=N2,-2.3%,15.8µM*
CCOc1ccc(-c2cn3c(n2)sc2cc(C(=O)NCCCN4CCCCCC4)ccc23)cc1,-1.8%,2.8%
CN(C)c1ccc(N=O)cc1,25.1µM*,31.6µM*
Cc1ccc(S(=O)(=O)N/N=C\c2cccnc2)cc1,3.2%,-1.1%
CSc1ccccc1N=Cc1nc(-c2ccccc2)oc1O,-7.9%,-6.5%
COc1ccc(CN(Cc2ccco2)c2cnc(S(C)(=O)=O)nc2C(=O)Nc2ccc(C)c(C)c2)cc1,-2.6%,20µM*
Cc1ccc(-c2nc(N)n(S(C)(=O)=O)n2)cc1,2.9%,-5.6%
CC(=O)Oc1ccc(-c2cccc(C(=O)OCC(=O)Nc3ccccc3Oc3ccccc3)c2)cc1,-2.5%,?
SMILES,Cruzain inh Det,Cruzain inh noDet
COc1ccc(C2C(C#N)=C(N)Oc3c2c(=O)oc2ccccc32)cc1Cn1cc([N+](=O)[O-])cn1 (stereo not given),-4.3%,25.1µM*
CCOc1cc(C#N)c(NC(=O)c2ccc(OC)c(S(=O)(=O)N3CCCC3)c2)cc1OCC,-3.5%,?
CCOC(=O)C1CCN(C(=O)Nc2ccc3nc(-c4ccco4)c(-c4ccco4)nc3c2)CC1,14.1µM*,?
O=C(/C=C/NNC(=O)c1cccc(Br)c1)c1cccc(Br)c1,-6.4%,7.94µM*
c1ccc2c(c1)ccc1cc3c(ccc4ccccc43)cc12,4.2%,-10.3%
CCOc1ccc(Nc2ncnc3c2c(-c2ccccc2)cn3-c2cccc(C)c2)cc1,-0.9%,21.2%
Cc1cccc(C)c1OCCCCn1c(C2CC(=O)N(c3ccc(F)cc3)C2)nc2ccccc21 (stereo not given),-7.2%,8.6%
COc1ccc(OC/C(O)=C(\C#N)c2nc3ccccc3[nH]2)cc1,-1.1%,25.1µM*
Cc1ccc(CNC(=O)c2nnn(CC(=O)Nc3cc(C)ccc3C)c2N)cc1,-0.2%,-11.7%
COc1ccc(N2CSC3=C(C#N)C(c4ccc(OC)c(OC)c4)CC(=O)N3C2)c(OC)c1 (stereo not given),-12.4%,-14.9%
Cn1c(=O)c(-c2ccc(Cl)cc2)nc2cncnc21,5.8%,1.3%
Cc1sc2nc(C3CC3)nc(N3CCN(S(=O)(=O)c4ccc(F)cc4)CC3)c2c1C,-1.8%,15.8µM*
Cc1ccc(Cl)cc1N1CCN(S(=O)(=O)c2ccc3c(c2)CCN3C(=O)C2CCC2)CC1,-0.8%,3.4%
CNS(=O)(=O)c1cccc(C(=O)OCC(=O)Nc2sc3c(c2C#N)CCCCC3)c1,-11.6%,0.7%
O=C(Nc1c(C(=O)Nc2cccc(F)c2)oc2ccccc12)c1cc2ccccc2o1,-2.6%,15.8µM*
CCn1c(CCCNC(=O)c2cccs2)nc2ccccc21,3.2%,5.1%
O=C(COC(=O)c1cc(-c2cccs2)nc2ccccc12)c1ccc(F)cc1,-6.4%,?
COC(=O)c1ccc(-c2ncc(-c3cccc4ccccc34)o2)cc1,20µM*,?
c1ccc(-c2n[nH]c(-c3ccccn3)n2)cc1,-1.6%,-1.7%
Cc1nc(N)sc1-c1csc(NCc2ccccc2)n1,-15.2%,31.6µM*
CC(C)C(=O)NCCc1nc2ccccc2n1CCOc1ccccc1,-13.1%,6.0%
CCOc1ccc(-c2nnn(CC(=O)c3ccc4c(c3)OCCO4)n2)cc1OCC,-1.3%,?
Nc1c(-c2nc(-c3ccc4c(c3)OCO4)cs2)c2ccccn2c1C(=O)c1ccccc1,-2.9%,3.98µM*
CCCCCn1c(CNC(=O)c2ccc(F)cc2)nc2ccccc21,-17.9%,16.3%
CS(=O)(=O)Nc1cccc(-c2cc(NCc3ccccc3)ncn2)c1,-2.7%,-1.1%
SMILES,Cruzain inh Det,Cruzain inh noDet
CCN(CC)S(=O)(=O)c1ccc(N2CCCCC2)c(NC(=O)/C(C#N)=C/c2ccc(OC)cc2)c1,-6.7%,10µM*
O=C(CC(C(=O)O)C1CCCO1)NCCc1ccc2c(c1)OCO2 (stereo not given),5.0%,-14.4%
c1cc2c(nn1)CCc1nonc1-2,0.5%,-6.9%
CCc1ccc(-c2nn[nH]n2)cc1,2.8%,-8.9%
CCOc1ccccc1C(=O)NCc1ccc2c(c1)OCO2,2.0%,-8.4%
COc1ccc(NC(=O)/C(Cl)=C(/Cl)S(=O)(=O)Cc2ccc(C)cc2)cn1,-4.7%,5.0%
O=C(O)c1nc(-c2ccccc2)n(-c2ccc(Cl)cc2)n1,5.6%,-5.5%
O=c1oc2ccccc2cc1-c1csc(Cc2nc(-c3ccc(Cl)cc3)cs2)n1,-1.5%,10µM*
CC1CCN(CCC(=O)N2CCCc3c2c(=O)oc2ccc(O)cc32)CC1,-1.2%,-0.7%
O=C(C/C=N/OCc1ccc(Cl)cc1)c1cnc(-c2ccccc2)s1,-3.6%,-29.6%
O=C1OCCN1C(=O)[C@H]1[C@H](c2ccccc2)C(c2cccc(Cl)c2)=NN1c1ccc(Br)cc1,0.5%,12.6µM*
CC(C)(C)c1ccc(CN(Cc2ccco2)c2cnc(S(C)(=O)=O)nc2C(=O)Nc2ccc(F)cc2)cc1,-3.6%,7.94µM*
Nc1scc2c(C(=O)N/N=C/c3ccc(Cl)cc3)nn(-c3ccccc3)c(=O)c12,-4.5%,?
CCc1ccc(NC(=O)CC(c2ccc(C)cc2)N2Cc3ccccc3C2=O)cc1 (stereo not given),-0.1%,0.6%
CCCn1c(=N)c(C(=O)NCc2cccnc2)cc2c(=O)n3ccccc3nc21,-9.4%,-11.4%
COc1cc2c(cc1O)CCN(C(=O)c1ccco1)C2C (stereo not given),9.0%,-5.5%
O=C(COC(=O)C(Cc1c[nH]c2ccccc12)NC(=O)c1ccc(Cl)cc1)c1ccc(Cl)cc1 (stereo not given),-2.3%,?
Cc1cc(Cl)ccc1Oc1cccc(C(=O)/C(C#N)=C/N(C)C)c1,-7.7%,?
